# From PubChem BioAssay AID1159580 (chemical genetic matrix, 2015)
# Hit rate of the full screen: of about 5,500 compounds, about 2,000 (36%) were called active. Another 18% or so got no clear call; they are omitted. The list shows a part of the results. A number with no mark means an inactive call. Rule as the data show it: active = normalized growth mostly below about 0.91 (no sharp cut-off); inconclusive = no clear call, values can overlap the other calls; inactive = mostly above about 0.92. Where a SMILES comes first, the peptide text is derived from it. [ ]: non-standard residue; d: D form. Orn = NCCC[CH](N)C(=O)O
# Assay: chemical genetic growth profiling, strain panel (AID 1159580);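 also: tested at 20 µM; growth read once vehicle control cultures reached saturation at 30 °C; 1 = growth at the plate median or of vehicle wells; lower values mean less growth of the strain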
# Conditions: S. cerevisiae deletion strains, growth OD, locus YOL012C, strain htz1
structure (smiles),measurement,value
CC(C)CC1NC(=O)C(CCCN)NC(=O)C(C(C)C)NC(=O)C(Cc2ccc(O)cc2)NC(=O)C(CCC(=O)O)NC(=O)C(CC(=O)O)NC(=O)C(Cc2ccccc2)NC(=O)C(Cc2ccccc2)NC(=O)C2CCCN2C(=O)C(Cc2ccccc2)NC1=O (stereo unspecified) (cyclo(DEYV[Orn]LFPFF); configuration not given here),normalized growth,0.202
